Most compounds without a hit are left out; they make up all but 5.5% or so of the library.
MBNL1 CUG block = blocks human MBNL1 binding to CUG repeat RNA; TR-FRET MBNL1-His/biotin-(CUG)12 binding, 665/545 ratio; Potency, µM (series often up to 57.5 µM), for inactives: at the highest dose activity change, negative = inhibition, usual class: inhibitors; 280,000 compounds, 0.036% hits; active = well fitted inhibition curve with a large enough effect in the signal ratio, with a control signal flat, not every such curve was filed as active; inconclusive = small, poorly fitted or top-dose-only effect, or effect the other way, or a change in a side signal; inactive = no such curve, though single readings can be large or run the other way; the % refers to the signal ratio; also: potency is read from the fitted curve at half-maximal effect; % is scaled to controls: 0 for no effect and ±100 for the full control effect
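Compound titration spanned 92 nM–58 uM against the MBNL1-His/biotin-(CUG)12 complex. After 60 min at room temperature with 5 nM streptavidin-XL665 and 0.055 ng/ul terbium anti-His, ratiometric 665/545 nm emission (Ex 340 nm) normalized to controls.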
Six1-Eya2 blk = inhibitors of human Six1/Eya2 interaction. activity change, % (no concentration beside the values). Q15475+O00167. 360,000 compounds, 0.56% hits. AlphaScreen GST-Six1/His-Eya2 binding, biochemical; active compounds read low; in the data active = activity change below about -65%; inconclusive = mostly about -30% to -63%; also: % is scaled to controls: 0 for no effect and ±100 for the full control effect
Target sequence (O00167 whole entry, looked up): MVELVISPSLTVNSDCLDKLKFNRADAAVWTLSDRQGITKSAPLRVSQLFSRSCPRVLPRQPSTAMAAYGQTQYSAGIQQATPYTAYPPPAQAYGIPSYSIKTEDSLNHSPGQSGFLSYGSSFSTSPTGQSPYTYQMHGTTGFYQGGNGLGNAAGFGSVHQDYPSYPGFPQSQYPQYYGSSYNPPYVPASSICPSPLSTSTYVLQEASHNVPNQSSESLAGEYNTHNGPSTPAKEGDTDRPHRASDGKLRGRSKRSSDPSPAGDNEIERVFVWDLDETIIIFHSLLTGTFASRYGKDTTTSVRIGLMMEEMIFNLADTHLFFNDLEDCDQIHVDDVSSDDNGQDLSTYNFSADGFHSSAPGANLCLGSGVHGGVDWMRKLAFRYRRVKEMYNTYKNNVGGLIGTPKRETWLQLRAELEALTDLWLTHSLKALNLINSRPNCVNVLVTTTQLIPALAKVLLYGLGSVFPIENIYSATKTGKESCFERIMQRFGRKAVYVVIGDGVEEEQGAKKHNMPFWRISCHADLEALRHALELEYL
Target sequence (Q15475 whole entry, looked up): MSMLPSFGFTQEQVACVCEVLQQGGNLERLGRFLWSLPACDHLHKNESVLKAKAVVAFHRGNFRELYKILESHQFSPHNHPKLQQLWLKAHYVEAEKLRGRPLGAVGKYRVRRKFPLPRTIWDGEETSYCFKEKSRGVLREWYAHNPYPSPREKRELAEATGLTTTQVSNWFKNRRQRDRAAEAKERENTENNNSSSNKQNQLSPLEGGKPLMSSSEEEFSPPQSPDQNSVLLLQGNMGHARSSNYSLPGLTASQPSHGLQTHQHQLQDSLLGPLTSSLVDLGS
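Six1/Eya2 binding was read as AlphaScreen signal after compounds were pinned into GST-Six1 plus His-tagged Eya2 (5X stock 250/500 nM) in pH 8.0 Tris/NaCl/TCEP buffer, beads added, then incubated 1 h, 37 C, dark.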
CBFb-RUNX1 inh = inhibitors of human CBF-beta and RUNX1 interaction | AID 1477 | Q01196+Q13951 | AlphaScreen CBFb-His/RUNX1-biotin binding, biochemical | 230,000 tested, under 10 active | Potency, µM (highest dose often 59.8 µM), without a hit: top-dose activity, negative = inhibition, hits mostly inhibitors; also: % of control where 0% means no effect
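Read-out: AlphaScreen. Format: His-CBF-beta with biotinylated RUNX1 (30 nM each) preincubated 20 min, compound 15 min, Ni-chelate plus streptavidin beads 90 min; room temperature throughout.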
CtBP-E1A inh = inhibitors of CtBP/E1A interaction. activity change, % (test concentration not listed). 340,000 compounds, 0.49% hits. AlphaScreen GST-E1A/His-CtBP binding, 1536-well; active compounds read low; in the data active = activity change below about -65%; inconclusive = mostly about -30% to -63%; also: % is scaled to controls: 0 for no effect and ±100 for the full control effect
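Homogeneous bead-based format: GST-tagged E1A captured on glutathione donor beads, His-tagged CtBP on nickel acceptor beads; compounds precede bead addition by 2 h at 37 °C.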
Gal4-VP16 FLuc = counter-screen for ROR gamma inhibitors: Gal4-VP16 reporter; 310,000 compounds, 3.5% hits; AID 2546; Drosophila S2 Gal4-VP16 UAS-luciferase, luminescence, 20 h; Potency, µM (titrated, usually from 53.6 µM), for the others: top-dose activity, negative = inhibition, hits mostly inhibitors;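 also: Gal4-VP16 expression switched on by copper sulfate through the metallothionein promoter; potency is read from the fitted curve at half-maximal effect; % is scaled to controls: 0 for no effect and ±100 for the full control effect; nearly all actives have a fitted effect of over 50% in size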
RORg inh = blocks mouse ROR gamma transcriptional activity | P51450 | Drosophila S2 Gal4-RORgamma UAS-luciferase reporter, 20 h | Potency, µM (series often up to 53.6 µM), without a hit: top-dose activity change, negative = inhibition, hits mostly inhibitors | 310,000 compounds, 5.4% hits | AID 2551; also: potency is read from the fitted curve at half-maximal effect; % is scaled to controls: 0 for no effect and ±100 for the full control effect; nearly all actives have a fitted effect of over 60% in size
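Stable Schneider cell line, Gal4 DNA-binding domain fused to ROR gamma, UAS-luciferase. Cmpd 1 hr RT → CuSO4 700 uM final → 20 hr RT → luciferase reagent 10 min → luminescence.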
* marks the source's active call; other numbers are inactive results; ? = inconclusive; . = no result given; [ ] = dose if it differs, or a comment. Unless noted, calls follow the shape of the dose curve; as a rule, active = well fitted curve in the direction sought with a large enough effect; inconclusive = small, poorly fitted or top-dose-only effect, or another doubt; inactive = no such curve, though single readings can be large; an effect the other way counts as inactive or inconclusive.

SMILES	MBNL1 CUG block	Six1-Eya2 blk	CBFb-RUNX1 inh	CtBP-E1A inh	Gal4-VP16 FLuc	RORg inh
COc1ccc(CNC(=O)[C@H](C)N2C(=O)N3CCc4c([nH]c5ccccc45)[C@@]3(C)C2=O)cc1OC	4.1%	-5.7	.	-6.0	-20.3%	-12.2%
CC(C)c1nc(=S)n(-c2ccccc2)[nH]1	5.6%	2.0	1.7%	3.4	?	5.62µM*
COc1ccc(CCNC(=O)c2c(-c3ccccc3Cl)noc2C)cc1	10.9%	4.4	2.9%	5.2	10.7%	10.4%
CSc1nc2nc3c(cc2c(=O)n1-c1ccc(C)cc1)COC(C)(C)C3	9.4%	-2.5	3.4%	-0.4	-10.3%	29.1%
COc1cc2nc(SCc3ccc(C(F)(F)F)cc3)n(Cc3cccs3)c(=N)c2cc1OC	?	6.6	12.2%	6.4	?	13.0%
CC(=O)c1cccc(NC(=O)C(C)OC(=O)CCn2c(C)csc2=O)c1 (configuration not stated)	.	4.9	.	.	.	.
Nc1ccc(Br)cc1C(=O)O	.	6.6	-7.6%	-5.0	1.41µM*	2.82µM*
CCC(=O)NNc1nc2c(Cl)cccc2s1	1.6%	1.1	7.3%	4.6	5.7%	?
COc1ccc(-c2nn(-c3ccccc3)cc2/C=C2/SC(=S)N(CCC(=O)O)C2=O)cc1	4.8%	-16.1	.	-8.0	-8.5%	0.2%
CO[C@H]1OC2O[C@@]3(C)CC[C@H]4[C@H](C)CC[C@@H]([C@H]1C)[C@@]24OO3 (some centres not stated)	.	.	.	.	-1.1%	-10.7%[10 µM]
O=C(/C=C/c1ccccc1)CC(=O)c1ccccc1O	-4.9%	-4.7	-16.1%	.	11.2µM*	?
CN(c1ccc(C(=O)Nc2ccc(Cl)cn2)cc1)S(=O)(=O)c1ccccc1	-7.1%	0.3	3.0%	-19.5	?	-30.2%
O=C(NC(=S)N1CCOCC1)c1ccc([N+](=O)[O-])cc1	?	4.1	-4.8%	-4.2	2.24µM*	1.41µM*
O=C1c2ccncc2C(=O)N1CO	?	-6.3	-2.4%	2.7	-7.6%	-14.6%
CCCN(C(=O)c1ccc(S(=O)(=O)N2CCCC2)cc1)C1CCS(=O)(=O)C1 (configuration not stated)	.	2.3	.	-23.1	.	.
Cc1[nH]n(-c2ccccc2)c(=O)c1C=Nc1ccc(S(=O)(=O)NC(N)=O)cc1	10.7%	-8.3	10.4%	.	-20.3%	-10.3%
O=C(CCC(=O)NC1CCCCC1)NCc1ccc(F)cc1	1.7%	3.4	.	11.1	-2.5%	?
CCOc1ncccc1C(=O)N(CCC(C)C)c1c(N)n(Cc2ccccc2)c(=O)[nH]c1=O	.	-6.4	.	0.0	.	.
O=C1C(=Cc2cn(-c3ccccc3)nc2-c2ccc(OCc3ccc(Cl)cc3)cc2)SC(=S)N1CCS(=O)(=O)O	.	-66.6*	.	?	.	.
CC1CCN(c2ccccc2NC(=S)NC(=O)c2ccc(-c3cccc([N+](=O)[O-])c3)o2)CC1	-0.7%	0.9	-4.7%	-3.1	-3.0%	1µM*
CCOc1ccc(NC(=O)CN(C)C(=O)c2c(-c3ccccc3Cl)noc2C)cc1OCC	.	-0.8	.	-4.1	.	.
C=CCn1c(CC(C)(C)C)nc2ccccc21	-0.4%	3.4	-4.4%	-2.3	-5.5%	11.2µM*
Cc1cc(C)cc(C(=O)/C=C2\NC(=O)CS2)c1	41.4%	1.7	-7.9%	-7.7	5.62µM*	3.98µM*
S=c1[nH]nc(COc2ccccc2)n1/N=C/C=C/c1ccco1	7.7%	-12.9	?	-1.9	-3.5%	-41.6%
COc1ccccc1NC(=S)N(CCc1c(C)[nH]c2ccccc12)Cc1cccs1	5.1%	-17.8	-13.2%	?	-4.0%	?
SMILES	MBNL1 CUG block	Six1-Eya2 blk	CBFb-RUNX1 inh	CtBP-E1A inh	Gal4-VP16 FLuc	RORg inh
COc1cc(NC(=S)NCc2ccco2)cc(OC)c1	-12.4%	-5.3	-6.4%	-4.9	4.2%[0.365 µM]	5.62µM*
CCOC(=O)CC1C(=O)NCCN1C(=S)NC(=O)c1ccc(C)c(Br)c1 (configuration not stated)	.	-3.0	.	1.6	.	.
CC(=O)Nc1ccc(NC(=O)c2nc(S(=O)(=O)Cc3ccccc3)ncc2Cl)cc1	?	5.2	.	.	0.355µM*	2.24µM*
O=C(/C=C/c1ccccc1)c1ccc(O)cc1O	.	.	13.0%	.	?	2.82µM*
COCOCCn1cc(CN2CCS(=O)(=O)N(Cc3ccc(-c4ccc(OC)nc4)cc3)C(C(C)C)C2=O)nn1 (configuration not stated)	.	-0.7	.	-0.7	.	.
COc1ccc(CCn2c(S)nc3ccccc3c2=O)cc1	9.9%	1.0	.	5.1	?	3.16µM*
COc1ccc(/C(C)=N/OC/C(O)=C(\C#N)c2nc3ccccc3[nH]2)cc1OC	0.6%	6.5	2.0%	.	-8.9%	10µM*
COC(=O)c1cc(=O)n(CCc2ccc(OC)c(OC)c2)c(=Nc2ccc(F)c(Cl)c2)s1	10.1%	-0.6	-9.0%	0.0	?	17.8µM*
COc1ccccc1C(NC(=O)C1CCN(CCOc2ccccc2)CC1)c1ccccn1 (configuration not stated)	.	-0.7	.	1.7	.	.
CC1(C(=O)Nc2ccc3c(c2)OCCO3)CN(S(C)(=O)=O)CC(=O)N1CCc1ccccc1 (configuration not stated)	.	-1.0	.	-11.5	.	.
CCCOc1ccc(S(=O)(=O)NCCCN2CCOCC2)c2ccccc12	3.8%	0.4	4.3%	6.1	-26.6%	10µM*
O=S(=O)(c1ccc(NC(=S)N/N=C/c2ccc(Oc3ccccc3)cc2)cc1)N1CCOCC1	5.7%	1.2	-0.5%	-1.2	-6.0%	0.501µM*
CCCN1CCC2(CC1)C(C#N)=C(N)Oc1c2sc2nc(C)cc(C)c12	15.2%	-19.9	7.5%	-16.8	-3.6%	-8.9%
CS(=O)(=O)c1ncc(Cl)c(C(=O)Nc2ccc3ccccc3c2)n1	11.6%	-27.2	-9.7%	0.0	4.47µM*	2.82µM*
CCCCCN=Cc1c(C)[nH]n(-c2nc3ccccc3s2)c1=O	-8.4%	-4.3	4.8%	-3.1	?	10µM*
CCCc1cc(N2CCN(C(=O)c3ccco3)CC2)n2c(nc3ccccc32)c1C#N	?	?	15.0%	-67.4*	3.8%	4.47µM*
COc1ccc(NC(=S)N(CCc2ccc(OC)c(OC)c2)Cc2ccccn2)cc1	-4.3%	-8.7	2.7%	-6.0	-21.0%	?
S=c1[nH]nc(C2CCCCC2)n1Cc1ccccc1	-6.7%	-2.3	7.3%	-2.7	7.08µM*	2.51µM*
CCOCCCn1c(=S)[nH]c2ncccc2c1=O	-5.8%	-2.6	2.3%	0.4	?	10µM*
CCOc1ccc(NC(=S)Nc2cccnc2)cc1	3.0%	10.0	2.4%	-4.6	8.9%	?
S=C(NCc1ccccc1)N1CCn2cccc2C1c1cccnc1 (configuration not stated)	.	-6.3	-11.0%	-3.5	-16.4%	17.0%
O=C(C[C@H]1C/C=C\C[C@@H](Cc2ccc(F)cc2)C(=O)O[C@H](c2ccccc2)CNC1=O)NCCO	.	4.9	.	5.4	.	.
